# Assay outcomes from PubChem BioAssay.
# Shown are actives, neighbours in structure and some others; about 17% of the full set was active somewhere.
# TGFb inhibitor: blocks TGF-b signaling; Potency, µM (top dose mostly 46.1 µM), inactives show at the top dose activity, negative = inhibition, hits mostly inhibitors; HepG2 CAGA-GFP TGF-b/SMAD3 reporter, GFP fluorescence, 18 h; TGF-beta stimulated, 500 pg/mL final; AID 588855; 410,000 tested, 1.2% active; note: % is set by controls: 0 for no effect and ±100 for the full control effect; nearly all actives have a fitted effect of over 65% in size
#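 HEPG2 CAGA-GFP reporter cells (1000/well, DMEM with 1% FBS) received compounds, then recombinant TGF-beta at 500 pg/mL final for 18 hours at 37 degrees C. Per-cell GFP summed per well was normalised to unstimulated and stimulated DMSO controls before curve fitting.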
# DT40 TDP1 no CPT: qHTS for Inhibitors of human tyrosyl-DNA phosphodiesterase 1 (TDP1): qHTS in cells in absence of CPT; DT40 Tdp1-/- hTDP1 cells, no CPT, ATP luminescence, 48 h; Potency, µM (series often up to 46.2 µM), for the others: at the highest dose activity change, negative = growth inhibition, actives largely listed as inhibitors; 420,000 tested, 15% active; AID 686978, 2013; note: % is set by controls: 0 for no effect and ±100 for the full control effect; nearly all actives have a fitted effect of over 55% in size
#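 Seeded 400 DT40-hTDP1 cells/well (vehicle DMSO, no 20 nM CPT); pinned compounds; ≥48 hr at 37 °C; CellTiter-Glo luminescence as viability measure.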
# ATXN viability: reduces viability in counter-screen for ATXN expression inhibitors. S2 cells (HEK-293 line with an ATXN2-luciferase reporter) viability, CellTiter-Fluor protease fluorescence, 24 h. 400,000 tested, 0.49% active. AID 651635. Potency, µM (top dose mostly 56.7 µM), hits mostly cytotoxic; note: nearly all actives have a fitted effect of over 40% in size
# HepG2 tox: kills HepG2 cells in TGF-b inhibitor counter-screen | 410,000 tested, 0.76% active | Potency, µM (titrated, usually from 46.1 µM), inactives show at the top dose activity change, negative = cytotoxicity, usual class: cytotoxic | HepG2 CAGA-GFP viability, ATP luminescence, 18 h
#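 CellTiter-Glo luminescence gave cytotoxicity after 18 hours at 37 degrees C. The cells were HepG2 CAGA-GFP in 1% FBS DMEM, stimulated with 500 pg/mL TGF-beta after compound addition. %Activity was normalised to no-cell wells (complete cell-killing) and DMSO (no toxicity), and curves were fitted and classified.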
# DT40 TDP1 CPT: DT40-hTDP1 cell growth loss with CPT; chicken DT40 Tdp1-/-;hTDP1 cells + 20 nM CPT, ATP luminescence, 48 h; Potency, µM (highest dose often 46.2 µM), for inactives: at the top dose activity change, negative = growth inhibition, hits mostly inhibitors; 420,000 tested, 12% active; note: % is set by controls: 0 for no effect and ±100 for the full control effect; nearly all actives have a fitted effect of over 55% in size
#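 Chicken DT40 Tdp1-/- cells complemented with human TDP1, 400 cells/well, exposed to compounds plus 20 nM camptothecin for at least 48 h at 37 C; viability read as ATP content by CellTiter-Glo luminescence.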
# ATXN2 expr inh: inhibitors of ATXN2 expression | HEK-293 ATXN2-luciferase reporter, luminescence, 24 h | 360,000 tested, 0.72% active | Potency, µM (doses to about 57 µM), without a hit: top-dose activity change, negative = inhibition, actives largely listed as inhibitors; note: % is set by controls: 0 for no effect and ±100 for the full control effect; nearly all actives have a fitted effect of over 55% in size
#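 ATXN2-luciferase reporter cells (luciferase flanked by upstream and downstream ATXN2 gene portions) were treated 24 h at 37 °C with compounds at up to 57 uM. SteadyGlo luminescence gave expression; GF-AFC fluorescence gave viability.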
# * = called active by the depositor; i = inactive; ? = inconclusive; . = not tested or not shown; [ ] = dose if it differs, or a comment. Calls come from the whole dose curve; as a rule, active = well fitted curve in the direction sought with a large enough effect; inconclusive = small, poorly fitted or top-dose-only effect, or another doubt; inactive = no such curve, though single readings can be large; an effect the other way counts as inactive or inconclusive. Potency is the fitted concentration of half-maximal effect.
SMILES,TGFb inhibitor,DT40 TDP1 no CPT,ATXN viability,HepG2 tox,DT40 TDP1 CPT,ATXN2 expr inh
c1ccc2c(c1)nc(Nc1ccc3c(c1)OCO3)c1nnnn12,-2%,16µM*,?,-17%,?,3%
O=C(Nc1ccc([N+](=O)[O-])c(NC(=O)C2CCCO2)c1)C1CCCO1 (centres undefined),21%,-22%,i,12%,-19%,8%
O=C(Nc1ccccc1)SC1CCCCC1,-4%,-25%,i,1%,0%,43%
CCc1cnc2c(c1SCCC(C)C)c(=O)n(C)c(=O)n2C,-29%,?,i,-21%,26µM*,-11%
c1ccc(Nc2nc(-c3cccs3)cs2)nc1,?,?,i,-12%,?,137%
Clc1cccc(CNc2ccn3nc(-c4ccccc4)cc3n2)c1,?,21µM*,?,-49%,23µM*,16%
CCC(Sc1nnc(C)n2c1cc1occc12)C(=O)Nc1ccccc1F (centres undefined),?,26µM*,.,-25%,21µM*,.
COc1ccc2nc(NC(=O)c3nc(S(=O)(=O)Cc4ccccc4)ncc3Cl)sc2c1,7.9µM*,1.3µM*,.,10µM*,1µM*,.
COc1ccc(-c2cc(NC=O)c3ncc(-c4cc(OC)c(OC)c(OC)c4)n3c2)cc1,4%,0.21µM*,?,-11%,0.15µM*,-4%
COc1ccc(CCNC(=O)CSc2nc(C)cc(C)n2)cc1OC,-1%,11%,i,11%,7%,12%
CCc1ccc(NS(=O)(=O)c2ccc3[nH]cc(C(=O)NCC4CCCO4)c(=O)c3c2)cc1 (centres undefined),?,-8%,i,-22%,-15%,15%
CCc1c(N)nc(N)nc1Nc1ccc(C)c(C)c1,-3%,15µM*,?,6%,?,-20%
COc1cccc(C(=O)N2CCN(Cc3ccccc3C(F)(F)F)CC2)c1,11%,?,i,-1%,?,-9%
COc1cc(NC(=O)CSc2nc(C)c(C(=O)Nc3ccccc3)c(-c3ccc(OC)c(OC)c3)c2C#N)c(OC)cc1Cl,-16%,-1%,i,-17%,3%,8%
CC(C)C(NC(=O)c1ccc(C(C)(C)C)cc1)C(=O)N1CCCC1 (centres undefined),6%,?,i,-9%,?,3%
CCc1ccc(-n2c(C)nc3cc(C(=O)NCc4cccnc4)ccc32)cc1,-1%,?,i,3%,?,-22%
COc1ccc(C(C#N)=Cc2cccc(OC)c2OC)cc1,6%,23µM*,i,-28%,?,.
O=C(CN1C(=O)CCC1=O)Nc1nc(-c2ccccn2)cs1,-5%,-7%,i,-7%,?,-17%
Cc1cc(C)cc(NC(=O)/C=C/c2ccc([N+](=O)[O-])s2)c1,4%,1.2µM*,i,-3%,?,?
CC(=O)c1ccc(N2CCN(C(=O)CCCCn3c(=O)[nH]c4ccsc4c3=O)CC2)cc1,13%,23µM*,i,-2%,13µM*,-2%
CCOC(=O)c1c(C)nc2cc(C)cc(C)n12,0%,-9%,i,-7%,1%,0%[11.3 µM]
COCCNC(=O)c1cn(C)c2ccc(S(=O)(=O)N3CCCCC3)cc2c1=O,-24%,?,i,-64%,?,.
COc1cccc(C(=O)Nc2cc(C)nn2-c2ccccc2)c1OC,-1%,23µM*,i,1%,?,-16%
CCOc1ccc(NC(=O)Cn2nnc(-c3nc(-c4ccncc4)no3)c2N)cc1,.,-11%,.,-3%,2%,.
O=C(CCn1cnc2onc(-c3ccc(F)cc3)c2c1=O)N1CCN(c2ccc(F)cc2)CC1,?,18µM*,i,-5%,23µM*,-38%
SMILES,TGFb inhibitor,DT40 TDP1 no CPT,ATXN viability,HepG2 tox,DT40 TDP1 CPT,ATXN2 expr inh
CN(N)c1nc2ccccc2nc1C(F)(F)F,-5%,?,i,-4%,?,-22%
CC1(C)Cc2nc3oc4c(N(CCO)Cc5ccccc5)ncnc4c3cc2CO1,-1%,21µM*,i,-22%,21µM*,-32%
O=C(c1ccco1)N1CCN(C2CN(Cc3cn(Cc4ccccc4C(F)(F)F)nn3)S(=O)(=O)C2)CC1 (centres undefined),-5%,7%,i,4%,2%,5%
Cc1ccc(CN2CCN(Cc3cccc4nccnc34)CC2CCO)cc1 (centres undefined),11%,-18%,i,0%,?,7%
Cc1ccccc1Nc1cc(C(=O)NC2CCC(C)CC2)c2ccccc2n1 (centres undefined),-19%,12µM*,i,-28%,16µM*,43%
Cc1c(NC(=O)c2cccs2)c(=O)n(-c2ccccc2)n1C,-2%,-5%,i,1%,6%,-19%
CC(C)n1ncc2c(C(=O)N3CCN(Cc4ccc(Br)s4)CC3)cc(C3CC3)nc21,-5%,23µM*,i,-24%,26µM*,?
COC(=O)c1scc(-c2ccc(C)cc2)c1S(=O)(=O)Nc1ccc(NC(C)=O)cc1,?,?,i,-24%,18µM*,-16%
COc1ccc(Cl)cc1C(=O)Nc1ccc(NC(=O)C(C)C)cc1,-9%,18µM*,i,3%,18µM*,-18%
CC(Cc1ccccn1)NC(=O)c1ccc(OC2CCN(CCc3ccccc3)CC2)cc1 (centres undefined),15%,?,?,-11%,18µM*,6%
Cc1cccc(C)c1NC(=O)CS(=O)(=O)c1nc(-c2ccc(Cl)cc2)cn1-c1ccccc1,?,16µM*,?,0%,9.2µM*,-39%
CCNC(=O)COC(=O)CCC(=O)c1ccc(F)cc1,2%,10%,i,5%,-7%,-8%
COC(=O)c1cc(S(=O)(=O)N(Cc2ccccc2)C(C)(C)C)c[nH]1,-4%,16µM*,i,-22%,18µM*,-29%
